Reference: the supplement of paper PMC10338343
± gives the standard deviation.

Each sequence was assayed on MILI (PIWIL2) piRISC loaded with piRNA #1 (26 nt) (assay: pre-steady-state target cleavage rate (min^-1); guide: piRNA #1 5'p-UGAGGUAGUAGGUUGUAUAGUAUCCA; MIWI and MILI are mouse PIWI proteins and EfPiwi is from a freshwater sponge; tags in brackets are library labels; higher = faster piRNA-guided slicing of the target). Conditions: auxiliary factor: 500 nM mouse GTSF1.
Outline: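 Cleave-'n-Seq: a transcribed, DNA-blocked target RNA library (0.1 nM) was mixed with 1 nM active affinity-purified piRISC carrying one synthetic guide, with or without 500 nM GTSF1 partner protein, in HEPES–potassium acetate buffer at 33 °C for 0–8 or 0–960 min. Uncleaved targets were sequenced and normalised to depth and to weakly complementary targets. Three trials were pooled, and k3 was capped at 0.0001 min^-1. The pre-steady-state cleavage rate came from a burst-and-steady-state fit.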
GGAGACCUAUGUUACAACCUACUACCUCA was tested, and the “pre-steady-state target cleavage rate” value was 0.0425 ± 0.0076. With GGAGUGGAUACUAUAGAACCUACUACCUGA the “pre-steady-state target cleavage rate” value was 0.0453 ± 0.0088. In the case of “GGAGACCUAUGAUAUGUUGGUACUACCAGA [g4:g10:cont:t1A]”, the “pre-steady-state target cleavage rate” value is reported as under 0.0001. In the case of GGAGUGGAUAGUAAACAACCUACUACCUCA, the “pre-steady-state target cleavage rate” value is reported as 0.0879 ± 0.0084. For GGAGACCUUAGUAUACUACCUACUACCUCA, the “pre-steady-state target cleavage rate” value was 0.0896 ± 0.012. GGAGACCAUACUAAACAAGCUACUACCUCA was tested, and the “pre-steady-state target cleavage rate” value was 0.236 ± 0.018. With GGAGACCUAUGUAUACAAGCAACUACCUCA the “pre-steady-state target cleavage rate” value was 0.0055 ± 0.0022. GGAGACCAUACUAUACAACGUAGUACCUCA was tested, and the “pre-steady-state target cleavage rate” value was 0.0119 ± 0.0033. For GGAGUGGAUCACUAUACAACCUACUACCUCA, the “pre-steady-state target cleavage rate” value was 0.0867 ± 0.025. In the case of GGAGACCAUACUAUACAACCUUCAACCUCA, the “pre-steady-state target cleavage rate” value is reported as 0.0066 ± 0.0029. GGAGACCUAUCUAUACUUGCUACUACCUCA was tested, and the “pre-steady-state target cleavage rate” value was 0.0151 ± 0.0031. For GGAGACCUUUCUAUACAACGUACUACCUCA, the “pre-steady-state target cleavage rate” value was 0.013 ± 0.003. In the case of GGAGACCUAUGAUAUGUUGCUACUCCUCA, the “pre-steady-state target cleavage rate” value is reported as under 0.0001. For GGAGACCUUACUAUACAACCUACUACGACA, the “pre-steady-state target cleavage rate” value was 0.119 ± 0.021. For GGAGACCUAUGUAAACAACGUACUACCUCA, the “pre-steady-state target cleavage rate” value was 0.0029 ± 0.002. GGAGACCUAAGUAUACAACCUACUACCACA was tested, and the “pre-steady-state target cleavage rate” value was 0.0885 ± 0.012.
